SMILES strings stand for the structures. This is part of a sample that, as a whole, favours compounds with a hit. Of some 83,000 tested, about 20% had one in any assay.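 The endpoint reported here, percent growth, reads 100 for growth as untreated, 0 for no net growth and -100 for all cells dead.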 Unmarked numbers belong to inactive results. Activity calls are given as the source filed them. How the source made its calls: active means growth percent below 10; inactive means the rest.

Some test systems named below: NCI-H23 lung; NCI-H226 lung; NCI-H322M lung; HOP-62 NSCLC; NCI-H460 lung; HOP-92 NSCLC; NCI-H522 lung; A549/ATCC NSCLC; 786-0 renal; COLO 205 colon.
Common to all, as to assay: NCI-60 one-dose screen, 48 h (100 = growth as untreated, 0 = no growth, -100 = all killed)
Details in all cases: 10 µM unless noted

`COc1ccc(N2CCC(=O)NC2=S)cc1`: the growth is 96.2% in the experiment with NCI-H23 lung; 98.6% with NCI-H226 lung; 112% in the experiment with NCI-H322M lung; 107% in the experiment with HOP-62 NSCLC; 104% in the experiment with NCI-H460 lung; 125% in the experiment on HOP-92 NSCLC. Besides, the growth in the experiment on NCI-H522 lung is 88.9%; in the experiment on A549/ATCC NSCLC, 108%; in the experiment with 786-0 renal, 104%; in the experiment on COLO 205 colon, 106%.
`O=C(NNC(=O)c1ccc(-n2cc(-c3ccccc3)nn2)cc1)Nc1ccccc1`: the growth was 97.6% with NCI-H23 lung; 99.6% in the experiment with NCI-H226 lung; 108% in the experiment with NCI-H322M lung; 94.8% in the experiment with HOP-62 NSCLC; 109% in the experiment on NCI-H460 lung; 98.8% in the experiment on HOP-92 NSCLC. Also, the growth was 108% in the experiment on NCI-H522 lung, 102% with A549/ATCC NSCLC, 104% with 786-0 renal and 111% in the experiment on COLO 205 colon.
On to `COc1cc(CNS(=O)(=O)c2ccc(C)cc2)ccc1OCc1cn(-c2ccc(F)cc2)nn1`, for which the growth with NCI-H23 lung is 79.6%; with NCI-H226 lung, 71.4%; in the experiment with NCI-H322M lung it was 102%; in the experiment with HOP-62 NSCLC, 102%; with NCI-H460 lung, 103%; in the experiment on HOP-92 NSCLC it was 86.4%. In addition, the growth in the experiment with NCI-H522 lung is 75.8%; with A549/ATCC NSCLC, 93.8%; with 786-0 renal, 97.2%; in the experiment with COLO 205 colon, 88%.
Turning to `COC(=O)c1cc(-c2ccc(OC)cc2)[nH]c1N/N=C/c1c(Cl)cccc1Cl`, the growth in the experiment with NCI-H23 lung was 46.1%; with NCI-H226 lung, 38.1%; with NCI-H322M lung, 36.1%; in the experiment on HOP-62 NSCLC, -42.5% (active); in the experiment on NCI-H460 lung it was -9.38% (active); with HOP-92 NSCLC it was 47.4%. Further, the growth is 10.5% in the experiment on NCI-H522 lung, 5.26% (active) in the experiment with A549/ATCC NSCLC, -14% (active) with 786-0 renal and -23.9% (active) in the experiment with COLO 205 colon.
As for `Cc1ccc(-c2nc3nc(-c4ccccc4)nc(N4CCNCC4)c3o2)cc1`, the growth in the experiment with NCI-H23 lung is -73.7% (active); in the experiment on NCI-H226 lung, -68.6% (active); in the experiment on NCI-H322M lung, -95.9% (active); in the experiment with HOP-62 NSCLC it was -92.9% (active); in the experiment with NCI-H460 lung, -72.4% (active); with HOP-92 NSCLC it was -73.5% (active). Further, the growth was -79.2% (active) in the experiment with NCI-H522 lung, -84.5% (active) in the experiment with A549/ATCC NSCLC, -84.5% (active) in the experiment with 786-0 renal and -92.4% (active) in the experiment with COLO 205 colon.
For the molecule `Cn1c(=O)c2c(nc(NC3=NS(=O)(=O)c4ccccc43)n2CC(=O)N2CCc3ccccc32)n(C)c1=O`, the growth with NCI-H23 lung was 87.2%; in the experiment on NCI-H226 lung, 98.8%; with NCI-H322M lung, 100%; in the experiment on HOP-62 NSCLC, 94.4%; in the experiment on NCI-H460 lung, 100%; in the experiment with HOP-92 NSCLC it was 109%. Moreover, the growth with NCI-H522 lung was 97.5%; in the experiment with A549/ATCC NSCLC it was 99.3%; with 786-0 renal, 97.3%; in the experiment on COLO 205 colon it was 101%.
For the molecule `CCCC(=O)NC(c1ccc2c(c1)OCO2)c1ccc2cccnc2c1O` (stereo not given), the growth with NCI-H23 lung is 24.1%; with NCI-H226 lung, 12.2%; in the experiment with NCI-H322M lung it was 25.9%; in the experiment with HOP-62 NSCLC, 20.4%; in the experiment on NCI-H460 lung, 9.17% (active); in the experiment on HOP-92 NSCLC, 31.4%. Besides, the growth was -4.35% (active) in the experiment with NCI-H522 lung, 20.8% in the experiment on A549/ATCC NSCLC, 19.8% in the experiment on 786-0 renal and 8.58% (active) in the experiment with COLO 205 colon.
As for `CC(C)CCC[C@@H](C)[C@H]1CC[C@H]2[C@@H]3CC=C4C[C@@H](C(C(=O)O)C(=O)O)CC[C@]4(C)[C@H]3CC[C@]12C`, the growth was -48% (active) in the experiment on NCI-H23 lung; -62.9% (active) in the experiment with NCI-H226 lung; -0.312% (active) with NCI-H322M lung; -54.8% (active) in the experiment with HOP-62 NSCLC; -71.5% (active) in the experiment with NCI-H460 lung; 8.17% (active) in the experiment on HOP-92 NSCLC. For the same molecule, the growth in the experiment on NCI-H522 lung was -28.7% (active); with A549/ATCC NSCLC, -51.7% (active); with 786-0 renal it was -58.6% (active); with COLO 205 colon, -91.1% (active).
`N#Cc1cccc(F)c1`: the growth in the experiment with NCI-H23 lung is 106%; in the experiment on NCI-H226 lung, 109%; with NCI-H322M lung, 115%; with HOP-62 NSCLC it was 110%; in the experiment with NCI-H460 lung, 118%; in the experiment with HOP-92 NSCLC, 113%. Further, the growth in the experiment with NCI-H522 lung was 102%; in the experiment on A549/ATCC NSCLC it was 109%; with 786-0 renal, 101%; in the experiment on COLO 205 colon, 114%.
As for `C=C(CNCCc1ccc(O)cc1)[C@@H]1CC[C@]2(CO)CC[C@]3(C)[C@H](CC[C@@H]4[C@@]5(C)CCC(NCCO)C(C)(C)[C@@H]5CC[C@]43C)[C@@H]12` (stereo not given in full), the growth with NCI-H23 lung was -33.5% (active); in the experiment on NCI-H226 lung it was 81.5%; in the experiment with NCI-H322M lung, -24.5% (active); with HOP-62 NSCLC it was -68.7% (active); in the experiment on NCI-H460 lung it was -87.4% (active); in the experiment on HOP-92 NSCLC, -62.6% (active). Further, the growth with NCI-H522 lung is -67.2% (active); in the experiment with A549/ATCC NSCLC it was -39% (active); in the experiment on 786-0 renal, -92.1% (active); in the experiment with COLO 205 colon, -68.5% (active).
On to `CCc1ccc(C(=O)/C=C/C23c4ccccc4C(c4ccccc42)C2C(=O)NC(=O)C23)cc1` (stereo not given), for which the growth with NCI-H23 lung was 15.9%; in the experiment on NCI-H226 lung, 42.3%; with NCI-H322M lung it was 15.8%; with HOP-62 NSCLC, -3.98% (active); in the experiment with NCI-H460 lung it was 5.14% (active); with HOP-92 NSCLC it was -17% (active). The growth was -12.6% (active) in the experiment on NCI-H522 lung, 21.5% with A549/ATCC NSCLC, -12.8% (active) in the experiment with 786-0 renal and -25.9% (active) in the experiment with COLO 205 colon.
For `O=C(CSc1nc2sc3c(c2c(=O)n1-c1ccccc1)CCCCC3)N/N=C/c1ccc(F)cc1`, the growth in the experiment with NCI-H23 lung is 37.7%; with NCI-H226 lung, 86.9%; in the experiment on NCI-H322M lung it was 67.5%; in the experiment on HOP-62 NSCLC, 19.9%; in the experiment with NCI-H460 lung, 1.12% (active); in the experiment on HOP-92 NSCLC, 82.6%. The growth in the experiment with NCI-H522 lung is 44.3%; in the experiment on A549/ATCC NSCLC it was 9.73% (active); with 786-0 renal, 64.1%; in the experiment on COLO 205 colon, 33%.
For the molecule `C=C1C(=O)O[C@H]2[C@H]1CC/C(COC(=O)CCSCCC(=O)OC/C1=C/CC[C@@]3(C)O[C@H]3[C@H]3OC(=O)C(=C)[C@@H]3CC1)=C\CC[C@@]1(C)O[C@@H]21`, the growth in the experiment with NCI-H23 lung was 9.21% (active); with NCI-H226 lung, -39.5% (active); in the experiment with NCI-H322M lung it was 80.5%; in the experiment on HOP-62 NSCLC it was 86.9%; with NCI-H460 lung, 9.87% (active); in the experiment on HOP-92 NSCLC, -50.2% (active). Also, the growth in the experiment with NCI-H522 lung was -75.8% (active); in the experiment with A549/ATCC NSCLC it was 71.1%; in the experiment with 786-0 renal, -21.9% (active); in the experiment on COLO 205 colon it was -72.3% (active).
As to `CC1(C)CC2=C3C=C[C@@H]4[C@@]5(C)CCC(=O)C(C)(C)[C@@H]5CC[C@@]4(C)[C@]3(C)CC[C@@]2(C(=O)O)CC1=O`, the growth is 71.6% in the experiment with NCI-H23 lung; 53% with NCI-H226 lung; 59.7% in the experiment on NCI-H322M lung; 76% with HOP-62 NSCLC; 76.7% with NCI-H460 lung; 25.8% in the experiment on HOP-92 NSCLC. Also, the growth was 65.1% in the experiment on NCI-H522 lung, 48.3% in the experiment with A549/ATCC NSCLC, 31.7% in the experiment with 786-0 renal and 68.6% in the experiment with COLO 205 colon.

These data come from PubChem BioAssay (NCI).
